Bioassay records (PubChem BioAssay)
CYP2C9 inh – blockers of cytochrome P450 2C9 activity – biochemical, luminescence, ADME assay, primary screen. hit rate 20% among 96,000. AID 777, 2007. P11712. CYP2C9 Supersomes, luciferin-H conversion. inhibition, % at 5 µM;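 active = blocking of liver enzyme CYP2C9 beyond about 50% at 5 µM, limit read from the data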
Target sequence (P11712 whole entry, looked up): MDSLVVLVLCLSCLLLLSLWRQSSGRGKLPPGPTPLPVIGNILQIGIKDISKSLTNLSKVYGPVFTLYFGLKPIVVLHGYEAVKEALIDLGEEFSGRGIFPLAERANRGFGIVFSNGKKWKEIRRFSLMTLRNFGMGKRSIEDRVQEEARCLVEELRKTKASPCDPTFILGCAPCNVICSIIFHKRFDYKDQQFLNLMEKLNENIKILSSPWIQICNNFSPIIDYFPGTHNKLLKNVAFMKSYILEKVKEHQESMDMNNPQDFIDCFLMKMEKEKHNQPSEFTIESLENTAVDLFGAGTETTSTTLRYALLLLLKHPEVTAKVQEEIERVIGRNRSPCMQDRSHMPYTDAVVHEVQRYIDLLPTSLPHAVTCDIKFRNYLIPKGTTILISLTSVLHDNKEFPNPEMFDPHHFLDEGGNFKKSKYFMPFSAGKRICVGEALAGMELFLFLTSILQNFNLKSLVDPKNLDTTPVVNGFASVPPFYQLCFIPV
PostGolgi ctrl – growth inhibition of yeast control strain, primary screen, counter-screen for post-Golgi transport modulator project; inhibition, % at 10 µM; efflux-deficient yeast background strain, growth absorbance A615, 16 h; hit rate 5% among 98,000
CYP2C19 act – human CYP2C19 activators, primary screen, biochemical, luminescence. 96,000 tested, under 10 active. recombinant CYP2C19, luciferin-H EGE luminescence; stronger effect = higher value; 0 = fully inhibited enzyme, 1 = untreated enzyme. Cytochrome P450 2C19 (Homo sapiens), P33261. activation factor at 5 µM;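 active = activation factor of at least 2 at 5 µM in the primary screen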
CYP2C19 inh – blockers of cytochrome P450 2C19 activity – biochemical, luminescence, ADME assay, primary screen. P33261. CYP2C19 Supersomes, luciferin-H EGE luminescence, 30 min. inhibition, % at 5 µM. hit rate 21% among 96,000. AID 778, 2007;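 active = CYP2C19 inhibition above a set limit at 5 µM in the primary screen, cut at about 50% in these data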
PostGolgi yeast – phenotypic screen on post-Golgi transport, primary screen; inhibition, % at 10 µM; post-Golgi transport phenotypic cell assay; hit rate 0.9% among 98,000;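 note: yeast cells grown in 1536-well plates; yeast grown about 18 h at 30C before absorbance read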
CYP2C9 act – human CYP2C9 activators, primary screen, biochemical, luminescence; Cytochrome P450 2C9 (Homo sapiens), P11712; recombinant CYP2C9, luciferin-H conversion; stronger effect = higher value; factor 1 = untreated enzyme, 0 = blocked; activation factor at 5 µM; hit rate 1.4% among 96,000;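 active = activation factor of 2 or more for CYP2C9 at a 5 µM dose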
Large screens that a line does not name were inactive. A selection: hits, their analogues and other compounds. The true share with any hit is near 32%. Cut-off read from the data, not from the text of the source, unless noted: active = inhibition above about 30%; inactive = the rest.

COc1ccc(-c2nnn(Cc3nc(N)nc(N4CCOCC4)n3)n2)cc1OC	none
COc1ccc(CNC(=O)C2CCCN(S(=O)(=O)c3cc(C)ccc3OC)C2)cc1 (stereo not given)	PostGolgi ctrl 40.0
Cc1cc(C)nc(SCc2nnc(SCC(=O)N3CCCc4ccccc43)o2)n1	CYP2C19 inh 80
[O-]/[N+](=C\c1ccc(F)cc1)c1ccccc1	none
COc1cc2cc(CN(CCCO)S(=O)(=O)c3ccccc3)c(=O)[nH]c2cc1OC	none
CCS(=O)(=O)N1Cc2ccccc2CC1C(=O)OCC(=O)Nc1ccc(C)cc1 (stereo not given)	CYP2C19 inh 75.0
COc1cc(C2C(C#N)=C(N)Oc3n[nH]c(C)c32)ccc1OC(=O)c1ccccc1 (stereo not given)	none
Cc1ccc(C(=O)NC(=S)Nc2cc(C(F)(F)F)ccc2Cl)cc1	none
CCc1ccc(N2CC(C(=O)Nc3cc(C)ccc3F)CC2=O)cc1 (stereo not given)	CYP2C9 inh 91, CYP2C19 inh 86
COc1ccc(OC)c2c1CC(C)(C)NC2=O	none
CCOc1cc(/C=N/NC(=O)c2cccc([N+](=O)[O-])c2)ccc1OS(=O)(=O)c1ccccc1	CYP2C9 inh 59, CYP2C19 inh 57
CCOc1ccc(CCNC(=O)Cn2c(=O)oc3ccccc32)cc1OCC	CYP2C9 inh 61.8, CYP2C19 inh 84.1
CC(NC(=O)Nc1ccccc1C(F)(F)F)C1CCCO1 (stereo not given)	none
CC1CCN(C(=O)c2ccc(COc3ccccc3Cl)o2)CC1	none
Cc1ccc(N2CC(C(=O)Nc3cccc(F)c3)CC2=O)cc1 (stereo not given)	CYP2C9 inh 56, CYP2C19 inh 55
CC1=CC(=O)C(C(C)C)=C/C1=N/OC(=O)c1cccc([N+](=O)[O-])c1	CYP2C9 inh 53
COc1ccc(-c2nc(CS(=O)CC(=O)NCCCN3CC(C)CC(C)C3)c(C)o2)cc1OC (stereo not given)	none
COc1ccc(C(=N/O)/C(=N/O)c2ccc(OC)cc2)cc1	CYP2C19 inh 59.6
O=C(CSc1nccc(=O)[nH]1)c1ccccc1Br	CYP2C9 inh 55
CN(C)S(=O)(=O)N1CCc2ccccc2C1	CYP2C19 inh 66, CYP2C9 act 2.4
O=C(COc1ccccc1Cl)Nc1nc(-c2cccs2)cs1	CYP2C9 inh 82.0
CCCc1cc(=O)[nH]c(SC(CC)C(=O)Nc2ccccc2C#N)n1 (stereo not given)	none
CCN(C(=O)CN1CCN(c2ccc(O)cc2)CC1)c1c(N)n(Cc2ccccc2)c(=O)[nH]c1=O	none
CCOc1cc(S(=O)(=O)N2CCC(C(N)=O)CC2)ccc1F	none
CC1CCCCN1C(=O)Cn1cc(C(=O)c2ccco2)c2ccccc21 (stereo not given)	CYP2C9 inh 68, CYP2C19 inh 83
O=[N+]([O-])c1ccc(Sc2cccc3cccnc23)c([N+](=O)[O-])c1	none
Cc1ccccc1NC(=O)Cc1cn(C)c2ccccc12	CYP2C9 act 3
CC(C)c1ccc(CN(C(=O)c2cc3ccccc3oc2=O)C2CCS(=O)(=O)C2)cc1 (stereo not given)	CYP2C9 inh 62.5
Cc1noc(C)c1C(=O)OCC(=O)NCCC1=CCCCC1	CYP2C19 inh 70
O=C(CSc1ccc2nnc(-c3ccccc3)n2n1)NCc1ccc2c(c1)OCO2	none
Cc1cc(NC(c2cccnc2)c2c(C)[nH]c3ccccc23)no1 (stereo not given)	CYP2C19 inh 62.5
COc1ccc(-c2nn(C)c(=O)c3ccccc23)cc1CNS(C)(=O)=O	PostGolgi ctrl 42
N/C(COc1cccc(Cl)c1)=N\NS(=O)(=O)c1ccccc1	none
O=C(NCCc1ccncc1)Nc1ccccc1	none (no result: CYP2C9 inh, CYP2C19 act, CYP2C19 inh, CYP2C9 act)
COC(=O)CN1C(=O)C2(C(C#N)=C(N)Oc3ccccc32)C2=C1CC(C)(C)CC2=O (stereo not given)	none
O=S(=O)(NCc1cccnc1)c1cccc2nsnc12	none
c1ccc2c(COn3nnc4ccccc43)cccc2c1	CYP2C9 inh 70, CYP2C19 inh 96
CCc1ccccc1NS(=O)(=O)c1ccc2[nH]cc(C(=O)NCC3CCCO3)c(=O)c2c1 (stereo not given)	PostGolgi ctrl 41 (no result: CYP2C9 inh, CYP2C19 act, CYP2C19 inh, CYP2C9 act)
Clc1ccc(Cl)c(OCc2cc(-c3ccccc3Cl)on2)c1	none
CCOC(=O)Nc1cc(C)ccc1OC	none
Cc1ccc(Oc2ncc(-c3ccc(Cl)cc3)cn2)cc1	none
CC(=O)Nc1ccc(S(=O)(=O)N2CCN(CCCOc3ccccc3Cl)CC2)cc1	CYP2C19 inh 68
Cc1ccc(S(=O)(=O)C(C)C(=O)c2ccc3c(c2)OCCO3)cc1 (stereo not given)	CYP2C19 inh 87
COc1cccc(OC)c1C(=O)N1CCOCC1	none (no result: CYP2C9 inh, CYP2C19 act, CYP2C19 inh, CYP2C9 act)
CCOC(=O)C1=C(C)NC(C)=C(C(=O)OCC)C1c1cn(-c2ccccc2)nc1-c1ccco1	none
CCOC(=O)c1c(-c2ccc(OC)cc2)csc1NC(=O)CSc1ccccc1	none
Cc1cc(/C=C(\C#N)C(=O)NCC2CCCO2)c(C)n1-c1ccc(Cl)cc1 (stereo not given)	none
COC(=O)[C@H](Cc1ccccc1)NC(=O)NCC1CCCO1 (stereo not given in full)	none
O=C(c1ccccc1)N1CCN(c2ccccc2F)CC1	CYP2C9 inh 66, CYP2C19 inh 93
COc1ccc(N(C(=O)C(C)C)S(=O)(=O)c2cccs2)cc1	CYP2C9 inh 80, CYP2C19 inh 97
CC(=O)c1cc2c(cc1NC(=O)C1CC=CCC1C(=O)O)OCO2 (stereo not given)	CYP2C9 inh 74
CCOc1ccc(N2CC(C(=O)OCC(=O)NCc3ccccc3)CC2=O)cc1 (stereo not given)	none
Cc1cc(C)n(-c2ccc(C(=O)OCc3nnc(-c4ccccc4)o3)cc2)n1	none
Cc1nn(CC(N)=O)c(=O)c2ccccc12	none
CCOC(=O)c1c(-c2ccc(C)cc2)csc1NC(=S)NC(=O)c1ccccc1	CYP2C9 inh 93
CCn1c(C(=O)NCc2cccnc2)cc2sc(Cl)cc21	CYP2C9 inh 90, CYP2C19 inh 99
CCOC(=O)c1cnc(-n2nc(C)cc2C)nc1NC1CCCCC1	PostGolgi ctrl 67, PostGolgi yeast 87
COc1ccc(C)cc1NC(=O)CC(O)(C(F)(F)F)C(F)(F)F	CYP2C19 inh 62
CC(NC(=O)OC(C)(C)C)C(=O)Oc1cc2oc(=O)cc(-c3ccccc3)c2cc1Cl (stereo not given)	none
CC(=O)Nc1cccc(OCC(=O)NS(=O)(=O)c2ccc(Cl)cc2)c1	none
Cc1cc(S(=O)(=O)Nc2ccc(N(C)C)cc2)c(C)s1	CYP2C9 inh 100, PostGolgi ctrl 48, CYP2C19 inh 100
COc1cc(C#N)ccc1OCC(=O)c1ccc2c(c1)OCCO2	CYP2C19 inh 62
COC(=O)c1cc(=O)n(Cc2ccc3c(c2)OCO3)c(=Nc2ccc(F)cc2)s1	none
Fc1ccc(C2CC(c3ccc(F)cc3)n3ncnc3N2)cc1 (stereo not given)	CYP2C9 inh 69, CYP2C19 inh 97
FC(F)(F)c1cccc(NC(=S)Nc2ccc(Cl)cc2Cl)c1	PostGolgi ctrl 53, PostGolgi yeast 38
O=C(CN1C(=O)c2ccccc2S1(=O)=O)Nc1ccc(S(=O)(=O)N2CCCCCC2)cc1	CYP2C9 inh 87, CYP2C19 inh 50
CC(C)COc1ccc(/C(O)=C2/C(=O)C(=O)N(CCN(C)C)C2c2ccncc2)cc1 (stereo not given)	none
COc1ccc(C(C(=O)NC2CCCCC2)N(Cc2cccs2)C(=O)Cc2c[nH]c3ccccc23)cc1OC (stereo not given)	CYP2C9 inh 85.3
COc1cc(NS(=O)(=O)c2ccc(C)cc2)c2ncccc2c1	PostGolgi ctrl 36 (no result: CYP2C9 inh, CYP2C19 act, CYP2C19 inh, CYP2C9 act)
Cc1ccc(OCCC(=O)Nc2c(C)n(C)n(-c3ccccc3)c2=O)cc1	none
